Reference: the supplement of paper PMC11732987, “Enantioselective OTUD7B fragment discovery through chemoproteomics screening and high-throughput optimisation” (Communications Chemistry, 2025)

Legend:
Assay in all cases: log2 ratio of Biotin-Ahx-Ub-VS probe labelling (fragment/DMSO); higher = less target engagement (more negative = stronger competition), active = hit call of the paper (q ≤ 0.05, log2 ratio ≤ -1)
Conditions in all cases: compound concentration: 200 uM; treatment time: 3 h
[1] = target: USP9X (UniProt Q93008)
Chain of USP9X (Q93008 whole entry, the tested form may be a part): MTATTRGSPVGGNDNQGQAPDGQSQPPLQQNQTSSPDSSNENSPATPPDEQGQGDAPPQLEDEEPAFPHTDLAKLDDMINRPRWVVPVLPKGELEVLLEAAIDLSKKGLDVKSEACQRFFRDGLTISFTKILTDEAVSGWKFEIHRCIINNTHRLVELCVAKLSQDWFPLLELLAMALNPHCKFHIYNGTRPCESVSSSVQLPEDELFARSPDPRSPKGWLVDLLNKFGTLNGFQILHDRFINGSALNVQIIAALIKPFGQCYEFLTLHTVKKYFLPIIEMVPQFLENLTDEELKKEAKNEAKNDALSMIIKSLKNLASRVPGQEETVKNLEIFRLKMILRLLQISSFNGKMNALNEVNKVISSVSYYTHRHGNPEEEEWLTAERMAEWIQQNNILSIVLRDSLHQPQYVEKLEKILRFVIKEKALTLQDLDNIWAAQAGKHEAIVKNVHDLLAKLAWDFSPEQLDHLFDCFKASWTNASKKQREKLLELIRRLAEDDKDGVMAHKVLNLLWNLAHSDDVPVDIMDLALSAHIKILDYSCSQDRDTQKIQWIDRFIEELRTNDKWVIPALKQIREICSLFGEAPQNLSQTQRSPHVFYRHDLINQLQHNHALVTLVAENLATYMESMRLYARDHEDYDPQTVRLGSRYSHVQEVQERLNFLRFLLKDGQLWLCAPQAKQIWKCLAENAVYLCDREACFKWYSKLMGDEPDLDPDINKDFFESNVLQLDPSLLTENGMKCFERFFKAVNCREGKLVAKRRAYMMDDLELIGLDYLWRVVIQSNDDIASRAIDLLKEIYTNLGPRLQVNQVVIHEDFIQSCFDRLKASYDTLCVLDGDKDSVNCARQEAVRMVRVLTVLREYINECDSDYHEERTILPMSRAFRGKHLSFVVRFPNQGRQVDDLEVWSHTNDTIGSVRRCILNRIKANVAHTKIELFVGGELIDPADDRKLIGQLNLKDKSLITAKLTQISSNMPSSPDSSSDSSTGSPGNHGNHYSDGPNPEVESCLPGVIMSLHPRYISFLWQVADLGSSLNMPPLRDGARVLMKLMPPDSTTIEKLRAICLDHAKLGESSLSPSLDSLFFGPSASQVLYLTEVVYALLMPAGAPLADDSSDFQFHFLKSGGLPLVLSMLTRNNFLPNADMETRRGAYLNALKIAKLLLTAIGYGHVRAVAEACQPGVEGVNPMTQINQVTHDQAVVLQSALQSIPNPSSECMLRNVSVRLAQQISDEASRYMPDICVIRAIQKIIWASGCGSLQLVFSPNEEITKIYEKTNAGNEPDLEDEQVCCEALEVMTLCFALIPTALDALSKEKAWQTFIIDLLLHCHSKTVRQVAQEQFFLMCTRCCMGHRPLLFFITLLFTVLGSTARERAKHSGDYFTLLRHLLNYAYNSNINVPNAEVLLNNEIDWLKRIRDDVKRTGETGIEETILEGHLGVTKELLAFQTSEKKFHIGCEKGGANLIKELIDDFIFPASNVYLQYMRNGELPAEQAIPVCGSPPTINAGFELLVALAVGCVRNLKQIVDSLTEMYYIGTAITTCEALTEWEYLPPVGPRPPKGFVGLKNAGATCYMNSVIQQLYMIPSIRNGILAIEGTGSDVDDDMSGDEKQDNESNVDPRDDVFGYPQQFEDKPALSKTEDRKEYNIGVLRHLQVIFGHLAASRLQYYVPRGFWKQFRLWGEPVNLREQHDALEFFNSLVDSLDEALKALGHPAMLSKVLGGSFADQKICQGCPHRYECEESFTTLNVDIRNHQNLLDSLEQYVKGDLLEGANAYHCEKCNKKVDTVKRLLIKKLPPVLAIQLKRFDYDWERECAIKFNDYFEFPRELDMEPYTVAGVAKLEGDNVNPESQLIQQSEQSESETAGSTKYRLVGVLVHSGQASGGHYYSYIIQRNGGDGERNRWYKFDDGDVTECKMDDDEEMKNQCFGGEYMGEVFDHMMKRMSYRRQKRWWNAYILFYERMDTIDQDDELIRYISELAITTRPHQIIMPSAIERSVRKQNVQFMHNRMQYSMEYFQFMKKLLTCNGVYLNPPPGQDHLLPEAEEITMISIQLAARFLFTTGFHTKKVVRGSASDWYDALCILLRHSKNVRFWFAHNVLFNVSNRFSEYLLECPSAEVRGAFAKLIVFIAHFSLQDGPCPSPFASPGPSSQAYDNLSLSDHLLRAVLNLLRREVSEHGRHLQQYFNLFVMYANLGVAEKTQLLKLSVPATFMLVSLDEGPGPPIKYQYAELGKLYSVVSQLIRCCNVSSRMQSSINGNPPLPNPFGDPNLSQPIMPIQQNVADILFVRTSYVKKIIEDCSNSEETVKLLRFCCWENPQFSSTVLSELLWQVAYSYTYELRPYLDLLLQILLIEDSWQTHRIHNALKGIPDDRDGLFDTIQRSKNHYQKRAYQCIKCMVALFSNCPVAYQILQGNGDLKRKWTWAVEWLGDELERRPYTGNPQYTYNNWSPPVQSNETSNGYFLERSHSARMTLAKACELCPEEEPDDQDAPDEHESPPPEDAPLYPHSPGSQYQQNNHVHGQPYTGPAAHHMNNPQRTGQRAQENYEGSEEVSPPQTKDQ
In short: (§1)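 HEK293T lysate (495 µg per sample, in Tris/CHAPS/IGEPAL buffer with protease inhibitors) was treated in triplicate with fragment at 200 µM or with DMSO for 3 h. It was then treated with Biotin-Ahx-Ub-VS (0.5 µM final) for 1 h. Labelled DUBs were NeutrAvidin-enriched, digested with LysC and trypsin, and run by diaPASEF LC-MS/MS. Spectronaut label-free quantities were global-median-normalised. Values are average log2 ratios fragment/DMSO by unpaired t-test, using proteins with ≥2 unique peptides.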

[2] = target: UniProt O00487
Chain of UniProt O00487 (O00487 whole entry): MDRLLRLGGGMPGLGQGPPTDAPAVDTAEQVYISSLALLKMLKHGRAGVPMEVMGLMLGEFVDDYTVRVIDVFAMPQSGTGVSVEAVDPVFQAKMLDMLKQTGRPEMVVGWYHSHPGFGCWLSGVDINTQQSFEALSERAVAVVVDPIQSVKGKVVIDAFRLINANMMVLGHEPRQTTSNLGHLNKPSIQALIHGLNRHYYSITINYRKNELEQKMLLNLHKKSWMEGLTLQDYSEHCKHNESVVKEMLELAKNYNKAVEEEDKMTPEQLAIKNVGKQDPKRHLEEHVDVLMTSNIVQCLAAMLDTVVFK
In short: as §1

[3] = target: UniProt O00507
In short: as §1

[4] = target: UniProt P51784
Chain of UniProt P51784 (P51784 whole entry): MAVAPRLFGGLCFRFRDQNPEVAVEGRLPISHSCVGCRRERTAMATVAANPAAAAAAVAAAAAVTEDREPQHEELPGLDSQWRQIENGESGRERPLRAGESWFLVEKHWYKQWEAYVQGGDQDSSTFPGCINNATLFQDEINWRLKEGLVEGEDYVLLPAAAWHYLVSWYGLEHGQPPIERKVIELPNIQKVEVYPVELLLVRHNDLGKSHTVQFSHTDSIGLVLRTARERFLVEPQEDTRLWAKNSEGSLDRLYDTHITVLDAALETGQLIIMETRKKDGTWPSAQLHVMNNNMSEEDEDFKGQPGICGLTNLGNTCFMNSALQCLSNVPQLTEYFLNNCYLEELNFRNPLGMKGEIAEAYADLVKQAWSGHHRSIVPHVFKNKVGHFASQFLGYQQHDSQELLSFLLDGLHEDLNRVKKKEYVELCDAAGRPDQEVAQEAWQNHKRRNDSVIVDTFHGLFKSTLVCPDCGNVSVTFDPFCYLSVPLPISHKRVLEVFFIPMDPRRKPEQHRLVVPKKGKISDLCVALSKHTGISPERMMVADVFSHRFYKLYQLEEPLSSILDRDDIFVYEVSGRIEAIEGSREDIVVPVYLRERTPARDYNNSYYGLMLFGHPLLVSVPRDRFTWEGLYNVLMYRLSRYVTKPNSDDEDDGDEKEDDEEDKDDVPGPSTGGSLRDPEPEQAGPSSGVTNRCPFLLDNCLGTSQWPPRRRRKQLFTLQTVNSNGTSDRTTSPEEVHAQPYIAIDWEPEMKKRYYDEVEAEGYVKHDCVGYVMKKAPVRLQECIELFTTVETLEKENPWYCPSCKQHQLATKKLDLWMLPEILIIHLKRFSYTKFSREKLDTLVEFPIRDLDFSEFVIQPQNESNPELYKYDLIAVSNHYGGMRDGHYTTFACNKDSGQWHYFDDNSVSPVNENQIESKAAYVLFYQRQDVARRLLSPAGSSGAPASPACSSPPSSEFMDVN
In short: as §1

[5] = target: T1, UniProt Q5T2D3
T1 sequence (whole entry): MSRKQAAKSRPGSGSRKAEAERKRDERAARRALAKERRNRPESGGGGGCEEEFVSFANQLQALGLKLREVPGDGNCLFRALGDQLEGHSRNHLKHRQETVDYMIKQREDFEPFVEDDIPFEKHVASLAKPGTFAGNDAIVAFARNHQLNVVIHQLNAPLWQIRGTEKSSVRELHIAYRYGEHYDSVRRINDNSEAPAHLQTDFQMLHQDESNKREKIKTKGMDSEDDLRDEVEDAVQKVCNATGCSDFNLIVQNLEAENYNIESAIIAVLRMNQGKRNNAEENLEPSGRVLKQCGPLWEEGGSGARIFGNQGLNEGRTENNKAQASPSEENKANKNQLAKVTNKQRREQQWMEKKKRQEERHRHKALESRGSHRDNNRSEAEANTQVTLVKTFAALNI
In short: as §1

[6] = target: T2, UniProt Q8TE49
T2 sequence (whole entry): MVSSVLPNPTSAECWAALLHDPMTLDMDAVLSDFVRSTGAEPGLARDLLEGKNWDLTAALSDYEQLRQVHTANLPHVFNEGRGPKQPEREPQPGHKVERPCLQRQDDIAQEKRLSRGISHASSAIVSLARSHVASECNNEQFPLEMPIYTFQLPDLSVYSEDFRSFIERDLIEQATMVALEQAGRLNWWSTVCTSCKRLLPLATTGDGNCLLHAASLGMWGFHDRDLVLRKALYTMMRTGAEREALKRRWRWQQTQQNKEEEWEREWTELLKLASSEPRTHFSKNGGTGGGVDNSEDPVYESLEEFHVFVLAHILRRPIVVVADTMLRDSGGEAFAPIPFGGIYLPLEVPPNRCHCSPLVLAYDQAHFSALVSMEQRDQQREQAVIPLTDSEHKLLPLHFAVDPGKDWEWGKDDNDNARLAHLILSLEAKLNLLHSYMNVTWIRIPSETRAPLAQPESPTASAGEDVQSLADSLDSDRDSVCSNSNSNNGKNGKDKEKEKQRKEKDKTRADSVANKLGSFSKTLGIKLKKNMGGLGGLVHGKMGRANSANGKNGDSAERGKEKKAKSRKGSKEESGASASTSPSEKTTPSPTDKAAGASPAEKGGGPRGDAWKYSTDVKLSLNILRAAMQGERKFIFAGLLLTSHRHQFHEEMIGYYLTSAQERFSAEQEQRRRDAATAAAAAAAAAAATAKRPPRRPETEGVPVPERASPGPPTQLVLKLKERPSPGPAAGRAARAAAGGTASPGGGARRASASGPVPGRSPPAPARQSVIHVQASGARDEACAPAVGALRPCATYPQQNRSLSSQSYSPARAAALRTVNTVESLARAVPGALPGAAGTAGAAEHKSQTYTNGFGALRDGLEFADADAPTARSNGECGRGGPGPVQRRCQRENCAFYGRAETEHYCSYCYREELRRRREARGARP
In short: as §1

[7] = target: T3, UniProt Q9P2H5
T3 sequence (whole entry): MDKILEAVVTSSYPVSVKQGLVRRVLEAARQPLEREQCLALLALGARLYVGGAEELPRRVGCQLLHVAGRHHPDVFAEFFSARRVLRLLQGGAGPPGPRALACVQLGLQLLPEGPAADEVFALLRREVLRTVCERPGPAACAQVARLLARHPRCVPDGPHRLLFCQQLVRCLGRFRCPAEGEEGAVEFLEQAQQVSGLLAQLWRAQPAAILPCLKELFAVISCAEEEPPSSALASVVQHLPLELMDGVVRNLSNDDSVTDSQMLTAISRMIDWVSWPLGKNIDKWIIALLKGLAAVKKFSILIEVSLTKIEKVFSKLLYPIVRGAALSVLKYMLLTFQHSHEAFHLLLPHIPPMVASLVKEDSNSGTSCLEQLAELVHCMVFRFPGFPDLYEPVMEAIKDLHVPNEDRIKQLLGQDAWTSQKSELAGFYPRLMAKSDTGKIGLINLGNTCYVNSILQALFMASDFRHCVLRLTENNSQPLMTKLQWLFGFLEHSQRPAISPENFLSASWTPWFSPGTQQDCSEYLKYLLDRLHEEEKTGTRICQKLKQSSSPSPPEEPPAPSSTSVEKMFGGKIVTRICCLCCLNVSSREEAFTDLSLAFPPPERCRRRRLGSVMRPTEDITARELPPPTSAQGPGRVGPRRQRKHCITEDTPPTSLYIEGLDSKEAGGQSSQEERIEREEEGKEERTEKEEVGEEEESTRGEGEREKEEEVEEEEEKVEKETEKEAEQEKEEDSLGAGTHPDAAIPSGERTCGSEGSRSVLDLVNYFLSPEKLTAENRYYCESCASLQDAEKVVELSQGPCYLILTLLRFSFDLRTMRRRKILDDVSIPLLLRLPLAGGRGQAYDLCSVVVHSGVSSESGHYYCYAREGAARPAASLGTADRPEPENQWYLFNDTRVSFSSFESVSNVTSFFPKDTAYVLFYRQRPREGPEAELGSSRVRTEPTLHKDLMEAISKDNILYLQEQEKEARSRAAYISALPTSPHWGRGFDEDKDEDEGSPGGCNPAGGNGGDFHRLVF
In short: as §1

[8] = target: T4, UniProt Q9UGI0
T4 sequence (whole entry): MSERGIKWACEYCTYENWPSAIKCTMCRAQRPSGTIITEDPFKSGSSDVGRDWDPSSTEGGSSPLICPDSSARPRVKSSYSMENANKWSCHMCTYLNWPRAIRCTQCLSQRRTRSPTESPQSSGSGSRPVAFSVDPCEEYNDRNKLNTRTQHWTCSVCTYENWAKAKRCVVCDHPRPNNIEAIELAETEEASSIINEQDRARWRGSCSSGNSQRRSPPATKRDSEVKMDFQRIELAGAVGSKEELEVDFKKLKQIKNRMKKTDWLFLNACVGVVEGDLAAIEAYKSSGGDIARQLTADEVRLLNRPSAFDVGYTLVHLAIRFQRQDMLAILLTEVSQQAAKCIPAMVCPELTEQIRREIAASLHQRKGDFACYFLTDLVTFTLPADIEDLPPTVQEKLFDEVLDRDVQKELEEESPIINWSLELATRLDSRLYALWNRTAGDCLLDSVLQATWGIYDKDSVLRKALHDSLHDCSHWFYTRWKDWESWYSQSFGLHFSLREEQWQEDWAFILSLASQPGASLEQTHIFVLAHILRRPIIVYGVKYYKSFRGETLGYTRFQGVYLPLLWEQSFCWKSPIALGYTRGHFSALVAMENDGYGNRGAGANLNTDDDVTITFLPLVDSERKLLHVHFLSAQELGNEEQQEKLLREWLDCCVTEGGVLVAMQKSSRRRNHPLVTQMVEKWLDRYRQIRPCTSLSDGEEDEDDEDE
In short: as §1

[9] = target: T5, YOD1 (UniProt Q5VVQ6)
T5 sequence (whole entry): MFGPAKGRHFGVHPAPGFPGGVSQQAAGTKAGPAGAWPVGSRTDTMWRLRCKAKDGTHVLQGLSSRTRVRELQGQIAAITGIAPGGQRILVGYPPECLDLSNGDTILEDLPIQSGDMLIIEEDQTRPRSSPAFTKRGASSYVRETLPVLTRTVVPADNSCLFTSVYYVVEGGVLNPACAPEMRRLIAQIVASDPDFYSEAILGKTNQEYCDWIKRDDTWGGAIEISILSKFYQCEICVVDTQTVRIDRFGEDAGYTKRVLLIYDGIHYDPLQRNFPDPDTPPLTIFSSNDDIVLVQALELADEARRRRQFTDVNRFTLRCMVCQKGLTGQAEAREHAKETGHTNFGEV
In short: as §1

Measured: log2 ratio of Biotin-Ahx-Ub-VS probe labelling

O=C(CCl)N1CCOC2(CCC2)CC1
active: [8] -1.19
inactive: [1] -0.0935 | [2] 0.0511 | [3] -0.268 | [4] -0.147 | [5] -0.0132 | [6] -0.472 | [7] -0.184 | [9] -0.0502
